EphB4 ephrin blk – blocks human EphB4 binding to ephrin-B2. P54760. EphB4 LBD / TNYL-RAW-Alexa532 peptide, fluorescence polarization. inhibition, % at 7 µM. actives 0.15% (n = 97,000);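 active = inhibition above the screen-wide mean inhibition plus 3 SD, cut at about 15% in these data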
Plk1 PBD FP – Plk1 (human) PBD binding inhibition; P53350; Plk1 PBD phosphopeptide binding, fluorescence polarization; inhibition, %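 (tested at about 20 µM)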; actives 0.13% (n = 97,000); AID 693; in the data active = inhibition above about 34%, passing the limit was not always enough
Target sequence (P53350 whole entry, looked up): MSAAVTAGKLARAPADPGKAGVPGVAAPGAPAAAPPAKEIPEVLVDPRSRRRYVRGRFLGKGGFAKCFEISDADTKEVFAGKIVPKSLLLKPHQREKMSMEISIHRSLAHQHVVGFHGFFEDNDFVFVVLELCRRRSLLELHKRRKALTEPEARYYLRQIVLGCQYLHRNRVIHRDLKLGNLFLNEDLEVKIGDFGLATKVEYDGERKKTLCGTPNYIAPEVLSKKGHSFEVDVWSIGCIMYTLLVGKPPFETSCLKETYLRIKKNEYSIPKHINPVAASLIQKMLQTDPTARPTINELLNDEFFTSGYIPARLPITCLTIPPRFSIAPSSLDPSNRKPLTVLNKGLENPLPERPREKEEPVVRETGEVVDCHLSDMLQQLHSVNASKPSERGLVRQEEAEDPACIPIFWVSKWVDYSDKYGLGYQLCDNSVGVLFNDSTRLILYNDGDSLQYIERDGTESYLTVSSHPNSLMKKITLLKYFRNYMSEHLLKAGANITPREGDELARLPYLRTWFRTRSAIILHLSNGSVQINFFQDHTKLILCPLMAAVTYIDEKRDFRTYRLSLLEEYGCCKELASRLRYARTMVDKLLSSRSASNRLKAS
PTPN22 act – LYP (human) phosphatase activation; activation, % at 2 µM; Q9Y2R2; recombinant LYP, DiFMUP fluorescence; 0 = plate median, 100 = signal doubled; AID 697; actives 0.11% (n = 96,000);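 active = activation at 2 µM above a set limit, the mean plus 5 SD, cut at about 37% in these data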
PLK1 inh – blocks human PLK1 kinase activity; P53350; recombinant PLK1 kinase, TR-FRET peptide phosphorylation; inhibition, % at 10 µM; actives 0.53% (n = 97,000); AID 619;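 active = inhibition of 50% or more in the single-concentration screen; inactive = inhibition below 50%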
PTPN22 inh 2 – inhibitors of human LYP (PTPN22) phosphatase. Q9Y2R2. recombinant LYP catalytic domain, DiFMUP fluorescence. inhibition, % at 2 µM. actives 0.21% (n = 96,000);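 active = inhibition at 2 µM at or above a set limit, the screen mean plus 3 SD, cut at about 24% in these data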
PLK1 confirm – PLK1 (human) kinase inhibition, confirmed | inhibition, % at 10 µM | actives 20% (n = 210) | AID 744 | shares compounds with PLK1 inh | recombinant PLK1 kinase, TR-FRET peptide phosphorylation;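 active = inhibition at or above 50% in each of two repeat confirmation tests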
Plk1 interf – counter-screen for Plk1 inhibitors: compound assay interference. shares compounds with PLK1 inh. 210 tested, under 10 active. inhibition (interference), % at 10 µM. Plk1 TR-FRET assay interference, compound added post-reaction;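 active = both duplicate runs show 50% or greater inhibition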
PBD redox DR – redox cycling H2O2 generation counter-screen for Plk1 PBD; shares compounds with Plk1 PBD FP; DTT; EC50, µM; 120 tested, under 10 active; AID 876; call rule not given here
Each line names hits and unclear results; the compound was inactive in the other large screens (follow-up assays come after a bar, where shown). Only some compounds are listed: those with a hit (about 1.2% of all), similar ones and a draw of the others.

COC(=O)c1c(C)[nH]c(C(=O)C(Cc2ccccc2)N(C)C)c1C (stereo not drawn)	none
Nc1c(C(=O)NCc2ccco2)c2nc3ccccc3nc2n1Cc1ccc(F)cc1	none
CCN(CC)CCCNC(=O)c1c(O)c2ccccc2n(Cc2ccccc2)c1=O	PTPN22 inh 2 24.4
CN(C)P(=O)(C(Cl)=C(N1CCCCC1)N1CCCCC1)N(C)C	none
CC1=C(C(=O)N2CCC3(CC2)OCCO3)C2(CCC(C)CC2)OC1=O (stereo not drawn)	EphB4 ephrin blk 19.7
CCN1/C(=C\C=C\C2=[N+](CC)c3ccccc3C2(C)C)C(C)(C)c2ccccc21	PLK1 inh 52.8
O=C1NC(=S)NC(=O)C1C/C=C/c1ccccc1	none
CCn1c(O)c(C=Nc2ccc(N3CCOCC3)c(Br)c2)c(=O)n(CC)c1=S	none
CCn1c(O)c(C=Nc2ccc(N3CCOCC3)cc2)c(=O)n(CC)c1=S	EphB4 ephrin blk 16.0
CN(C)C(=O)Oc1ccc(-c2nnco2)cc1	PLK1 inh 77.9 (no result: PTPN22 act, PTPN22 inh 2) | PLK1 confirm inactive | Plk1 interf inactive
Cc1ccc(-c2cc(C(F)F)n3ncc(C(=O)N4CCC5(CC4)OCCO5)c3n2)cc1	none
Cc1ccc(-n2c(O)c(C=NCCN3CCOCC3)c(=O)[nH]c2=O)cc1	Plk1 PBD FP 44.1 | PBD redox DR inactive
CCN(CC)CCNC(=O)c1c(O)c2ccccc2n(Cc2ccccc2)c1=O	none
CCCC(=O)NC(Oc1ccccc1Cl)C(Cl)(Cl)Cl (stereo not drawn)	none
CCOC(=O)c1c(-n2c(C)cc(C=C3C(=O)NC(=S)NC3=O)c2C)sc2c1CCCC2	PTPN22 inh 2 28.9
COc1ccc(Cn2c(N)c(C(=O)NCc3ccco3)c3nc4ccccc4nc32)cc1	PLK1 inh 55.0
